Screening data (PubChem)
This is a sample that favours compounds with a hit; in the whole collection about 2.3% have one here.
IDE cell inh – inhibits human insulin-degrading enzyme in HEK cells | P14735 | FAbetaB cleavage, fluorescence polarization | inhibition, % at 5.59 µM | 320,000 compounds, 0.41% hits | AID 434962;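 active means percent inhibition above the average of all tested compounds plus 3 SD, set per screening campaign, cut at about 16% in these data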;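 further: IDE supplied by intact live HEK cells; FP after avidin binding of uncleaved biotin substrate so inhibition keeps polarization high; 0% = DMSO wells and 100% = 60 µM reference IDE inhibitor Ii1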
Rin1-Abl PPI inh – inhibitors of human Rin1-Abl protein interaction; TR-FRET Rin1/Abl binding, biochemical; inhibition, % at 7.35 µM; 360,000 compounds, 0.4% hits; AID 588664; in the data active means inhibition above about 5%, passing the limit was not always enough
IDE cell activ – activators of human insulin-degrading enzyme in cells. activation, % at 5.96 µM. P14735. AID 493087. 340,000 compounds, 0.073% hits. HEK cells, FAbeta-B cleavage, fluorescence polarization; 0% vehicle, 100% cell-free pure enzyme wells;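 active means activation above the mean of all tested compounds plus 3 SD, set per screening campaign, cut at about 17% in these data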
Calb FLC – C. albicans growth modulation with fluconazole; C. albicans CaCi-2 (fluconazole-resistant clinical isolate) + fluconazole, Alamar Blue growth, 48 h; growth inhibition, % (test concentration not listed); 300,000 compounds, 0.57% hits;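 active means growth inhibition above about 58% in most replicates, limit read from the data, passing the limit was not always enough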;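 further: all wells also contain fluconazole at 8 µg/ml as a sub-toxic cotreatment; 0% = median of DMSO wells and 100% = median of geldanamycin control wells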
Rpn11 inh – inhibitors of human proteasome Rpn11. AID 588493. 360,000 compounds, 0.59% hits. human 26S proteasome, Ub4-pepOG fluorescence polarization; 20S core pre-blocked with epoxomicin. O00487. inhibition, % at 20 µM;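 active means inhibition at 20 µM, scaled to each plate's controls, above about 33%, limit read from the data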
Target sequence (O00487 whole entry, looked up): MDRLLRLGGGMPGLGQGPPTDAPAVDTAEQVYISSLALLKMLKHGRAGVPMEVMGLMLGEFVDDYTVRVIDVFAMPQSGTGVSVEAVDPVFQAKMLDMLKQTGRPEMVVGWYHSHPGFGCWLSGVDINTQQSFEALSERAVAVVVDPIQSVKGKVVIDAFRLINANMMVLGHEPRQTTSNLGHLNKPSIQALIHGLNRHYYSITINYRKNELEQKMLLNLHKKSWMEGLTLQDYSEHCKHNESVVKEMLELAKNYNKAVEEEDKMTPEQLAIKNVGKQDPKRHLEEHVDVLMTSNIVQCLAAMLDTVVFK
TPT1 inhibitor – inhibitors of Candida albicans tRNA 2'-phosphotransferase TPT1 | inhibition, % at 5 µM | 300,000 compounds, 0.81% hits | recombinant caTPT1, FP RNA substrate dephosphorylation | AID 1962;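 active means inhibition above the mean of all tested compounds plus 3 SD, set per screening campaign, cut at about 24% in these data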;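 further: plate controls were DMSO alone for no effect and ferristatin control at 100 nM for full effect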
TPT1 inh confirm – TPT1 (C. albicans) inhibition, confirmation. shares compounds with TPT1 inhibitor. recombinant caTPT1, fluorescence polarization, RNase T1 coupled. inhibition, % at 5 µM. 2,400 compounds, 74% hits;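 active means inhibition above the primary screen limit, the mean inhibition of all tested compounds plus 3 SD, cut at about 25% in these data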
RNase T1 inh – counter-screen for TPT1 inhibitors: inhibitors of Aspergillus oryzae RNase T1; shares compounds with TPT1 inhibitor; RNase T1 cleavage, fluorescence polarization, 1536-well; inhibition, % at 5 µM; 2,400 compounds, 83% hits; AID 2153;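 active means inhibition above the solvent-only control well mean plus 3 SD, limit set per screening run, cut at about 23% in these data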;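 further: plate controls were DMSO wells with enzyme for no effect and wells without RNase T1 for full effect; inhibitors block cleavage so intact labeled substrate keeps polarization high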
Target sequence (P00651 whole entry, looked up): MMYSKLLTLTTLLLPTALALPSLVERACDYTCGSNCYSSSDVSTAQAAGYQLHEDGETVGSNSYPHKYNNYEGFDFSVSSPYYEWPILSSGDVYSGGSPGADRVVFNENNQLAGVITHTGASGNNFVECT
Starred values were filed as active, the others as inactive; . = not tested or not shown; ! = a repeat was not active.

SMILES	IDE cell inh	Rin1-Abl PPI inh	IDE cell activ	Calb FLC	Rpn11 inh	TPT1 inhibitor	TPT1 inh confirm	RNase T1 inh
CCc1ccc(N2C(=O)NC(=O)/C(=C/c3cccn3CCOc3ccc(C)cc3)C2=O)cc1	7.6	-0.6	-4.7	25.1	.	8.8	.	.
COC(=O)C1=C(c2cccc(Cl)c2)C[C@@H]2CC[C@H]1N2C(=O)NCC1CC1	-2.9	-2.2	2.6	.	5.2	.	.	.
CC1([N+](=O)[O-])COP(=O)(Nc2cccc(Cl)c2)OC1 (stereo not given)	.	-1.3	-2.7	.	0.9	.	.	.
CCOc1ccc(-c2cc(C)[n+](CCc3ccc(OC)c(OC)c3)c(-c3ccc(OCC)cc3)c2)cc1	.	-3.6	4.6	64.2	-3.2	.	.	.
O=C1NC(=O)N(c2ccc3c(c2)OCO3)C(=O)/C1=C/c1ccc(N2CCCCC2)o1	14.3	-16.6	-23.8	3.9	.	132.3*	145.7*	141.8*
O=C(C[N+]12CCC(CC1)C(C(O)(c1ccccc1)c1ccccc1)C2)c1ccc(Br)cc1 (stereo not given)	1.5	-2.2	1.1	94.9*	-6.2	-2.6	.	.
Cc1ccc(/C=C2\C(=O)NC(=S)N(c3ccc(F)cc3)C2=O)s1	-1.1	-4.7	-4.0	4.8	30.1	13.0	.	.
O=c1[nH]c(=S)n(-c2ccccc2)c(O)c1/C=N/N1CCCCC1c1cccnc1 (stereo not given)	11.0	-0.3	-4.6	-1.8	.	29.7*	20.9	30.7*
O=C(Cn1ncc2c3ccccc3n(Cc3cccc(Cl)c3)c2c1=O)N1CCC2(CC1)OCCO2	4.9	-2.5	-1.9	-3.3	17.0	114.3*	64.1*	69.2*
O=C1C2CCCN2C(c2ccccc2)N1c1ccccn1 (stereo not given)	-4.5	-3.4	0.9	62.6*	-7.6	1.2	.	.
CC(=O)NCC1=C(c2cccc3ccccc23)C[C@@H]2CC[C@H]1N2Cc1ccco1	.	0.2	.	.	-14.0	.	.	.
CN(C)c1ccc([P+](=O)c2ccc(N(C)C)cc2)cc1	-3.1	3.3	3.4	61.6*	4.5	-0.9	.	.
COc1ccc(CN2C(=O)NC(=O)/C(=C/c3ccc([N+](=O)[O-])s3)C2=O)cc1	9.9	0.4	-16.7	-10.9	50.8*	27.0*	55.9*	72.0*
C=CCn1c(O)c(/C=C2/C=CC=N2)c(=O)[nH]c1=O	-1.9	-4.0	2.2	37.4	-3.1	-1.1	.	.
Cc1ccc(/C=C2/C(=O)NC(=O)N(CCc3ccc(F)cc3)C2=O)o1	4.6	0.8	-0.5	-9.5	9.9	27.4*	6.4	13.7
CCOc1ccccc1N1C(=O)CC(=O)NC1=O	-3.2	2.1	4.4	-0.9	8.6	8.3	.	.
C[C@]12CCC3[C@@H](CC[C@H]4C[C@@H](O)CC[C@]34C)C1CCC2=O (stereo not given in full)	5.1	2.4	2.9	79.9*	-2.9	-2.8	.	.
Cn1cc(C(=O)NCc2ccccc2)c2ccccc21	5.9	1.4	1.3	-8.5	-1.5	38.8*	-2.4	3.0
CCC1C2CC3C4N(C)c5ccccc5C45CC(C2C5O)N3C1O (stereo not given)	.	1.1	.	.	1.0	.	.	.
O=C([O-])c1ccc(-[n+]2c(-c3ccccc3)cc(-c3ccccc3)cc2-c2ccccc2)cc1	-0.9	4.1	1.8	-22.2	-6.2	1.1	.	.
CCn1nc(-c2cccs2)nc2c(=O)n(C)c(=O)nc1-2	.	19.9*	0.6	.	-3.6	.	.	.
CCCCn1c(=O)c(C=Nc2cccnc2Cl)c(O)n(CCCCl)c1=O	0.8	-2.6	1.3	30.6	17.0	29.9*	9.4	13.6
CN(C)c1ccc(/C=C2/C(=O)NC(=O)N(Cc3ccco3)C2=O)cc1	4.6	-0.9	-2.8	9.9	4.8	26.3*	17.8	25.7*
Cc1cc(C=C(C#N)C#N)ccc1N1CCCC1	6.9	-4.4	-11.1	30.6	-34.7	126.0*	120.3*	139.2*
CC12CCC(=O)C=C1C=CC1C2CCC2(C)C(O)CCC12 (stereo not given)	.	-2.3	1.2	.	-0.2	.	.	.
SMILES	IDE cell inh	Rin1-Abl PPI inh	IDE cell activ	Calb FLC	Rpn11 inh	TPT1 inhibitor	TPT1 inh confirm	RNase T1 inh
NS(=O)(=O)c1nc[nH]c1[N+](=O)[O-]	.	3.9	6.1	.	-6.2	.	.	.
O=C(c1cc2c(s1)-c1ccccc1OC2)N1CCC2(CC1)OCCO2	12.8	-3.8	2.5	100.2*	0.1	-2.7	.	.
COc1ccc(C(c2nnnn2-c2ccc3c(c2)OCCO3)N2CCC(n3c(=O)[nH]c4ccccc43)CC2)cc1 (stereo not given)	.	6.9	.	.	3.9	.	.	.
COC(=O)C1=C(c2cccc(C#N)c2)C[C@@H]2CC[C@H]1N2C(=O)N1CCOCC1	4.1	-0.6	-3.3	.	9.1	.	.	.
O=C(NC1CC1)c1cn(Cc2ccccc2)nc1-c1ccccc1	.	-1.8	-0.5	.	1.2	.	.	.
Nc1cc(Cl)cc(C(=O)O)c1Cl	-0.9	3.0	1.7	.	-9.0	.	.	.
CCc1ccccc1NC(=O)CSc1nnc([C@@H](N)Cc2c[nH]c3ccccc23)o1	-3.8	-4.2	2.3	14.9	7.2	1.8	.	.
CC(=O)c1c(O)n(-c2cccc(Cl)c2)c(=O)[nH]c1=O (tested in a mixture with another compound)	-0.6	4.3	0.0	13.6	29.3	28.4*	33.8*	42.7*
COc1ccc(OCC(=O)N2CCN(Cc3ccc(SC)cc3)CC2)cc1	7.8	3.8	0.1	4.9	4.7	-3.4	.	.
O=C1NC(=O)C(=Cc2ccc(N3CCOCC3)o2)C(=O)N1	13.4	-12.9	-11.1	8.2	.	180.1*	146.1*	144.1*
Cc1ccc(N2C(=O)NC(=O)/C(=C\c3ccc([N+](=O)[O-])o3)C2=O)cc1	2.6	.	.	5.6	.	28.6*	49.5*	21.1
O=c1cccc2n1CC1CC2CN(S(=O)(=O)c2ccc(F)cc2)C1 (stereo not given)	5.4	3.8	8.1	20.0	1.1	-1.1	.	.
O=C1NC(=O)N(c2ccccc2)C(=O)/C1=C/c1ccoc1	9.6	7.4	-12.4	-0.3	25.4	112.7*	60.4*	74.2*
C=CCN1C(=O)/C(=C/c2cccs2)C(=O)NC1=S	6.2	-0.8	-3.9	-1.0	-5.2	3.2	.	.
Oc1ccc(C2=CCNCC2)cc1O	-1.4	8.0	4.6	-6.4	-6.0	-1.3	.	.
